In PubChem BioAssay AID493008 (The Scripps Research Institute Molecular Screening Center, 2010):
Hit rate of the full screen: of about 340,000 compounds, about 800 (0.24%) were called active.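 Rule for the calls: active = activation above the mean over all tested compounds plus 3 SD (cut at about 30% in these data); inactive = the rest.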 The full list was thinned out, with actives kept by preference.

Molecular target: Troponin I, cardiac muscle (Homo sapiens) + Troponin T, cardiac muscle (Homo sapiens) + Troponin C, slow skeletal and cardiac muscles (Homo sapiens) (UniProt P19429+P45379+P63316)
Assay: cardiac RTF calcium sensitivity activators, primary screen, biochemical, IANBD-TnC fluorescence, EC20 calcium (AID 493008);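 note: rise in fluorescence read as greater calcium sensitivity of cardiac thin filaments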
Details: IANBD-labeled TnC RTF fluorescence at EC20 calcium; at 7.2 µM; active compounds read high; 0% EC20 calcium, 100% full calcium

SMILES | activation
Cc1ccc(CNC(=O)c2cccc3c2C(=O)c2ccc(N4CCC(C)CC4)cc2S3(=O)=O)cc1 | 100% (active)
COc1ccc(N(C(=O)CNC(=O)c2ccco2)C(C(=O)NCC2CCCO2)c2ccccc2)cc1Cl (centres undefined) | -5.45% (inactive)
CC1(C)CN(c2ccc(-c3ccnc4ncnn34)cc2)C1=O | 2.76% (inactive)
CC1CCN(C(=O)Cn2nnnc2CN2CCOCC2)CC1 | -3.91% (inactive)
ClC1(Cl)CC1CSc1ncn[nH]1 (centres undefined) | 2.22% (inactive)
O=C(CSc1nnc(C2CC2)n1Cc1ccccc1)Nc1cccnc1Cl | 1.37% (inactive)
CCN1CCN(c2ccc(S(=O)(=O)N3CCCCC3)cc2NC(=O)c2cccc(NC(C)=O)c2)CC1 | -0.39% (inactive)
COc1ccc(C2c3ccc(O)cc3Oc3ncn(CCCO)c(=N)c32)cc1OC (centres undefined) | 91.1% (active)
COc1ccc(CNCCCO)cc1OC | 2.52% (inactive)
Cc1nc([N+](=O)[O-])cn1CC(=O)Nc1ccc(Cl)cc1 | 0.6% (inactive)
COc1cccc(NS(=O)(=O)c2ccc3[nH]cc(C(=O)NCCCOC(C)C)c(=O)c3c2)c1 | 1.55% (inactive)
Nc1ccc2nc3c(=O)[nH]c(=S)[nH]c3nc2c1 | 266% (active)
Cc1ccc(C(=O)O)c(NC=O)c1OCc1ccccc1 | -0.38% (inactive)
CCOC(=O)/C(C#N)=C/c1ccc(N2CCN(Cc3ccccc3)CC2)cc1 | 42.2% (active)
NS(=O)(=O)c1ccc(NC(=O)COC(=O)c2c3c(nc4ccccc24)/C(=C\c2ccc4c(c2)OCO4)CCC3)cc1 | 4.91% (inactive)
CCOC(=O)c1ccc(N=C2SC(C(=O)NC)CC(=O)N2CCc2ccccc2)cc1 (centres undefined) | 2.1% (inactive)
N#C/C(=C\C1=C(N2CCOCC2)C(=C\c2ccccc2)/CC1)C(=O)Nc1ccccc1F | 11.9% (inactive)
CN1C(=O)/C(=C/C=C2\SCCN2C)OC1=S | 34% (active)
Cn1c(=O)c(=O)n(C)c2cc(S(=O)(=O)NCCN3CCN(c4ccccc4F)CC3)ccc21 | -1% (inactive)
C=CCn1c(SCC(=O)c2c(N)n(C)c(=O)n(C)c2=O)nc2sc(CC)cc2c1=O | 1.89% (inactive)
Cc1ccc(-c2noc(C3CCCN(C(=O)c4cccc(Cl)c4)C3)n2)o1 (centres undefined) | -2.07% (inactive)
Cc1ccccc1-n1c(C)cc(/C=C2\NC(=O)NC2=O)c1C | -2.97% (inactive)

SMILES | activation
CCN1CC=C2C(C#N)=C(N)C(C#N)(C#N)[C@H](c3ccoc3)[C@H]2C1 | 62% (active)
N#C/C(=C/c1ccc(N2CCOCC2)o1)C(=O)N1CCOCC1 | 64.8% (active)
O=C(NNC1CC(=O)N(c2cccc(Cl)c2)C1=O)c1cccnc1 (centres undefined) | 3.38% (inactive)
O=S(=O)(c1cccc(-c2cn3ccccc3n2)c1)N1CCCC1 | -1.73% (inactive)
Cc1c(C)n2c(SCC(=O)NC3CCCC3)nnc2[nH]c1=O | 0.28% (inactive)
O=C(OCCOc1ccccc1Cl)c1cc(S(=O)(=O)N2CCCCC2)ccc1N1CCOCC1 | -4.46% (inactive)
COc1ccc(OC)c(NC(=O)c2ccc3c(c2)C(=O)N(c2ccc(OC(C)=O)cc2)C3=O)c1 | 1.02% (inactive)
COc1ncnc2c1N=C1CC(C)(C)CC(N)=C1S2 | 30.1% (active)
O=C(/C=C/c1ccc2c(c1)OCCO2)c1ccc(O)cc1 | -0.07% (inactive)
NS(=O)(=O)c1ccc(N=Nc2c(O)[nH]c3ccc(Br)cc23)cc1 | -6.02% (inactive)
Cc1cccc(N(C(=O)Cc2cccs2)C(C(=O)NC2CCCC2)c2ccsc2)c1 (centres undefined) | 2.2% (inactive)
OC1CCCN(c2ncnc3c2nnn3Cc2c(F)cccc2Cl)C1 (centres undefined) | 6.74% (inactive)
CCOC(=O)N1CCC(c2cc(=O)n(-c3ccccc3)[nH]2)CC1 | 2.7% (inactive)
CC(C)(C)c1ccc(/C=C/C(=O)NC2CCS(=O)(=O)C2)cc1 (centres undefined) | 8.91% (inactive)
C/C(=C/c1ccccc1)C(=O)N1CCN(c2ccccc2)CC1 | 9.01% (inactive)
Cc1ccc(C(=O)N/C(=C/c2ccco2)C(=O)NCCc2c[nH]c3ccccc23)cc1C | -3.2% (inactive)
Cc1cc(F)ccc1N1CCC(N2CCN(C)C(CCO)C2)CC1 (centres undefined) | 0.01% (inactive)
CC(C)c1nnc(NC(=O)CCC(=O)N2CCN(c3cccc(Cl)c3)CC2)s1 | -4.73% (inactive)
COc1ccc(C(=O)OCc2cc(=O)n3ccsc3n2)cc1F | -7.02% (inactive)
O=c1cc(N2CCCCC2)c(-c2ccccc2)nn1Cc1cccc(F)c1 | -0.45% (inactive)
O=C(Cn1cnc2ccccc21)Nc1ccccc1-c1ccccc1 | -3.39% (inactive)
CCOC(=O)/C=C/C(=O)OCC(=O)NC(c1ccccc1)c1ccccc1 | -0.28% (inactive)

SMILES | activation
CSC1=NCCN1C(=O)Cc1cccc2ccccc12 | -2.5% (inactive)
O=C(COC(=O)Cn1cnc2ccccc21)Nc1cccc2c1C(=O)c1ccccc1C2=O | 45.7% (active)
CC(=O)c1cc2c(cc1NC(=O)Cn1nc(-c3ccc(F)cc3)ccc1=O)OCO2 | 1.13% (inactive)
Cc1cccc(N=Nc2c(O)[nH]c3ccc(F)cc23)c1 | 31.3% (active)
Cc1nc(N=C(N)N)nc2c(C)cccc12 | -2.23% (inactive)
Cc1ccc(N(Cc2cc(=O)[nH]c3ccccc23)C(=O)CCl)cc1 | -2.09% (inactive)
Cc1ccccc1-n1nc(SCC(=O)O)sc1=S | -0.8% (inactive)
COCCNC(=O)c1onc(CSc2cccc(C)c2)c1C(=O)O | 2.19% (inactive)
CC1(C)OC(=O)C(=CSc2ccc(C(C)(C)C)cc2)C(=O)O1 | -0.02% (inactive)
COCc1cc(=O)[nH]c2cc(NC(=O)C(F)(F)F)c(C)cc12 | -3.59% (inactive)
CCCN(CCC)c1nc2c(C)cccn2c(=O)c1/C=C1/SC(=S)N(Cc2ccco2)C1=O | 34% (active)
Cc1ccc(CS(=O)(=O)CCC(=O)NC2CC2)cc1 | -1.46% (inactive)
N#C/C(=C\c1ccc(N2CCOCC2)o1)C(=O)N1CCOCC1 | 114% (active)
CCOC(=O)c1ccccc1CN1C(=O)c2ccccc2S1(=O)=O | 6.29% (inactive)
CCCN(CCC)C(=O)C1c2ccccc2Oc2ccccc21 | 98.3% (active)
N#C/C=C(/c1ccc(F)cc1)N1CCOCC1 | 0.45% (inactive)
COc1cccc2c1C(=O)c1c(O)c3c(c(O)c1C2=O)CC(O)(C(C)=NNC(=O)c1ccc(Cl)c(Cl)c1)CC3OC1CC(N)C(O)C(C)O1 (centres undefined) | 220% (active)
CCOc1cc(C=NNC(=O)CCCC(=O)NN=Cc2ccc(O)c(OCC)c2)ccc1O | 3.71% (inactive)
Cc1ccc2[nH]c(=O)c(-c3nc4c(C)cccn4c3NCc3ccco3)cc2c1 | -3.25% (inactive)
Cn1cccc1C(=O)N1CCc2ccccc2C1 | 1.33% (inactive)
